Compound activity: PubChem BioAssay, several laboratories
Kir21 block – Kir2.1 (mouse) channel inhibition. P35561. HEK293-Kir2.1, FluxOR thallium flux fluorescence; hits give low values. B-score at 10 µM. actives 0.85% (n = 310,000). AID 1672;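 active = fluorescence ratio B-score at or below minus 3 SD of library scores, with starting-brightness B-score within 2 SD, cut at about -4.2 in these data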;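 note: channel flux triggered by added potassium and thallium sulfate stimulus; B-score of peak minus minimum fluorescence over baseline after thallium stimulus; more negative B-score means stronger Kir2.1 block with less thallium influx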
Target sequence (P35561 whole entry, looked up): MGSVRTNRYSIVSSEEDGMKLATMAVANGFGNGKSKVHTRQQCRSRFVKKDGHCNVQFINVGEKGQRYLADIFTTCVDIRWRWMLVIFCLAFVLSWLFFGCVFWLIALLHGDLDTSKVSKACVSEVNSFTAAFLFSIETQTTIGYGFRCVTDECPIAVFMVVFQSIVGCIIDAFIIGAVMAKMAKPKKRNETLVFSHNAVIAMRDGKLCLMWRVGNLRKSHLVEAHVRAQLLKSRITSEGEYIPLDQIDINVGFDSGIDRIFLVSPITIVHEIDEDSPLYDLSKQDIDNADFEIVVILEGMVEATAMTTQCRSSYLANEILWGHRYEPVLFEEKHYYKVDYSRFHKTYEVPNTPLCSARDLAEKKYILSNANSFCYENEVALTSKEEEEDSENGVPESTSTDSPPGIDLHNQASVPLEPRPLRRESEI
CHT block – inhibits the human high affinity choline transporter; AID 488975; actives 0.86% (n = 310,000); CHT-expressing cells, membrane potential dye, choline response; hits give low values; B-score at 10 µM;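 active = B-score over 3 SD under the library average, and starting fluorescence ratio not unusually high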;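 note: choline stimulus applied at its EC90 after an EC20 pre-addition; B-score computed on integrated fluorescence ratio after choline addition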
ANO1 activ – mouse TMEM16A channel activation, primary screen; Q8BHY3; HEK293 TMEM16A/YFP-H148Q/I152L, iodide quench fluorescence; hits give low values; B-score at 10 µM; actives 0.3% (n = 340,000); AID 623877;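 active = fluorescence-ratio B-score plate-corrected deviation score at least 3 library SD below zero, with starting fluorescence score within 5 deviations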;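 note: channel opened by trigger with iodide after compound preincubation; score built on the fluorescence ratio of max minus min over baseline; more negative score means more quench and so TMEM16A activation or potentiation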
Rce1 inhib – inhibitors of yeast Ras-converting enzyme | yeast membranes, quenched prenylated peptide cleavage fluorescence | AID 2563 | Q03530 | actives 0.27% (n = 290,000) | calls only;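 active = fall in fluorescence gain of 50% or more versus controls, with final raw signal at or below 3038400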;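 note: plate controls were neutral control wells for no effect and wells lacking membranes for full effect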
TMEM16A inh – inhibitors of mouse TMEM16A calcium-activated chloride channel; Q8BHY3; HEK293 TMEM16A/YFP iodide influx fluorescence, ionomycin; normalized B-score (activity score, 25-100; higher = stronger inhibition) at 10 µM; actives 1.2% (n = 310,000);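 active = ratio plate-corrected score three or more library SD toward inhibition, starting fluorescence score within five deviations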;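 note: score derived from kinetic fluorescence span divided by baseline fluorescence per well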
CHT allo act – allosteric activators of human choline transporter CHT; Q9GZV3; CHT-expressing cells, membrane potential dye, choline EC20; hits give high values; LV-AA mutant CHT in HEK293 cells; B-score at 10 µM; actives 0.49% (n = 310,000); AID 488977;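 active = initial fluorescence not abnormally high and integrated response B-score, plate-corrected, over 3 SD above library mean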
Starred values were filed as active, the others as inactive; i = inactive; x = no result shown; + = active, no number. Sampled rows, rich in hits. Any-hit rate of the full collection: about 3.2%.

SMILES	Kir21 block	CHT block	ANO1 activ	Rce1 inhib	TMEM16A inh	CHT allo act
Cc1ccc(NC(=O)CSc2nnc(-c3n[nH]c4ccccc34)n2-c2ccccc2)c(C)c1	0.06	i	i	i	i	i
Cn1ccnc1C(=O)c1cc(SCC(=O)N2CCOCC2)nc2ccccc12	0.09	i	i	i	i	i
CC1(c2ccccc2)NC(=O)N(CC(=O)NCc2cccc(Cl)c2)C1=O (stereo not drawn)	-1.04	i	i	x	i	i
Cc1cccc(NC(=O)N2CCc3ccccc3C2)c1C	-0.22	i	i	i	i	i
c1ccc2c(-c3cn4ccccc4n3)c[nH]c2c1	0.05	i	x	+	i	i
CC(C)(C)C(=O)/C(=C\c1ccc([N+](=O)[O-])cc1)n1cncn1	-7.29*	i	x	i	i	i
Cc1cccc(NC(=O)COC(=O)c2ccccc2SCC(=O)N2CCCC2)c1	0.26	i	i	i	i	i
CCOc1ccc2[nH]c3c(N4CCc5ccccc5C4)ncnc3c2c1	1.15	i	i	+	i	i
CCn1cnc2sc(C(=O)N3CCN(Cc4ccc5c(c4)OCO5)CC3)c(C)c2c1=O	2.59	i	x	i	25*	i
CC(C)=CCC/C(C)=C/CCC(C)NCCN1CCNCC1 (stereo not drawn)	-7.37*	i	x	i	i	i
COC(=O)C1(CC2CC(c3ccccc3)=NO2)CCN(C(=O)OC(C)(C)C)CC1 (stereo not drawn)	-0.04	i	i	i	25*	i
CCOC(=O)c1cnc2c(OC)cccc2c1Oc1ccccc1	-7.94*	i	i	i	i	i
CCOC(=O)C1(Cc2ccc(OC)cc2)CCN(C(=O)c2cc(C)nn2C)CC1	0.55	i	i	i	i	i
O=c1c2ccccc2c(C=NCCCN2CCOCC2)c(O)n1Cc1ccccc1	-5.82*	i	i	i	i	i
NC(=O)Cn1c(=O)n(C2CCCCC2)c(=O)c2c3c(sc21)CCCCC3	-0.31	i	i	i	i	i
CCC(CC)C(=O)Nc1cc(C)cc(C)c1	0.01	i	i	i	i	i
CCC1(CC)Cc2ccccc2C(=O)N1	0.47	i	i	i	i	i
CCOC(=O)c1c(NC(=O)c2cc(C(C)C)on2)sc(C(C)=O)c1C	2.06	i	-11.9*	i	i	i
NS(=O)(=O)c1ccc(CCNCc2ccccc2OCc2ccc(F)cc2)cc1	-2.71	i	i	i	i	i
O=C(COC(=O)C1CCCN1C(=O)c1cccs1)Nc1ccc2c(c1)OCO2 (stereo not drawn)	-1.26	i	-20.4*	i	i	i
N#Cc1cc2[nH]c3ccccc3c2[n+](-c2ccc([N+](=O)[O-])cc2)c1N	1.21	i	i	i	i	8.83*
CCOc1ccc(OCC)c(NC(=O)c2nnn(CC(=O)Nc3cc(C)cc(C)c3)c2N)c1	-1.82	i	i	+	i	i
O=C1C=C(c2ccc3c(c2)OCCO3)C[C@@H](c2ccc(F)cc2)C1	x	x	i	x	x	x
CCN(CC)S(=O)(=O)c1ccc(NN=C2CCN(C)CC2)c([N+](=O)[O-])c1	0.43	i	i	i	i	i
N#Cc1ccc(/C=C/C(=O)c2cccnc2)cc1	-8.99*	i	i	i	i	i
SMILES	Kir21 block	CHT block	ANO1 activ	Rce1 inhib	TMEM16A inh	CHT allo act
Cc1ccc(S(=O)(=O)N2[C@@H](c3ccccc3F)C(C(=O)O)=CC[C@H]2c2ccc(C(C)C)cc2)cc1	x	i	i	x	100*	i
Nc1nc2c(s1)CCc1c-2cnn1-c1ccccc1	-4.47*	i	i	i	i	i
Cc1cc(NC(=O)C(C)SCC(=O)Nc2nc3c(F)cc(F)cc3s2)no1 (stereo not drawn)	x	x	i	x	x	x
CC(=O)n1cc(C(C[N+](=O)[O-])SCCN)c2ccccc21 (stereo not drawn)	-13.4*	i	i	i	i	i
C=CC[N+]1(CC#Cc2ccccc2)CCCC1	-1.15	i	i	i	i	i
N#CC(C(=O)C12CC3CC(CC(C3)C1)C2)c1nc2ccccc2[nH]1 (stereo not drawn)	-1.4	i	-9.49*	i	i	i
